PubChem BioAssay (NCI)
Compounds without any hit were thinned out: in the full panel of roughly 83,000, 20% have a hit.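 Method: cells in 96-well plates; compound added at one concentration; 48 h incubation; percent growth measured; values under 10 scored active.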 Active and inactive are the calls of the source.

Legend:
Assay in all cases: NCI-60 one-dose screen, 48 h (100 = growth as untreated, 0 = no growth, -100 = all killed)
Details in all cases: 10 µM unless noted
[1] = tested on: HCT-15 colon
[2] = tested on: HT29 colon
[3] = tested on: SNB-75 CNS
[4] = tested on: SNB-19 CNS
[5] = tested on: U251 CNS
[6] = tested on: PC-3 prostate
[7] = tested on: SK-MEL-5 melanoma
[8] = tested on: UACC-62 melanoma
[9] = tested on: LOX IMVI melanoma
[10] = tested on: SK-MEL-28 melanoma
[11] = tested on: EKVX NSCLC
[12] = tested on: SN12C renal
[13] = tested on: UO-31 renal
[14] = tested on: TK-10 renal
[15] = tested on: ACHN renal
[16] = tested on: CAKI-1 renal
[17] = tested on: A498 renal
[18] = tested on: CCRF-CEM leukemia
[19] = tested on: MOLT-4 leukemia

Measured: growth

CN(C)CCn1c(=O)c2c3cc4c(cc3n(CCN(C)C)c2c2ccc(Cl)cc21)OCO4
inactive: [1] 43.3% | [2] 25.1% | [3] 70.8% | [4] 34.3% | [5] 44.6% | [6] 36.2% | [7] 52.8% | [8] 76.9% | [10] 87% | [11] 74% | [12] 31.7% | [13] 57.8% | [14] 103% | [15] 26.3% | [16] 42.4% | [17] 67.1% | [18] 14.4%
active: [9] -88.2% | [19] 3.05%

Clc1ccc(Nc2nccc(Nc3ccc4[nH]ncc4c3)n2)cc1
active: [18] 5.15%
inactive: [1] 40.5% | [2] 16.6% | [3] 67.6% | [4] 78.1% | [5] 58.8% | [6] 24.9% | [7] 25.9% | [8] 33.5% | [9] 44.9% | [10] 80% | [11] 66.7% | [12] 51.6% | [13] 17.4% | [14] 61.6% | [15] 47.4% | [16] 52.3% | [17] 39.1% | [19] 23%

CN1CCC(CNc2ccc3ncc(-c4cccc(OC(F)(F)F)c4)n3n2)CC1
active: [1] -35.2% | [2] -46.1% | [3] -75.1% | [4] -48.6% | [5] -89.2% | [6] -20.6% | [7] -99.1% | [8] -95% | [9] -83.5% | [10] -86.4% | [11] 4.31% | [12] -81.2% | [13] -95.1% | [14] -4.7% | [15] -54.7% | [16] -62.8% | [17] -79.8% | [18] -5.49% | [19] -5.02%

N#Cc1ccc(-n2nnc3ccccc32)cc1C#N
inactive: [1] 99.8% | [2] 108% | [3] 121% | [4] 112% | [5] 91.3% | [6] 101% | [7] 97.6% | [8] 94.5% | [9] 99.4% | [10] 104% | [11] 79.2% | [12] 101% | [13] 88.5% | [14] 134% | [15] 103% | [16] 85.4% | [17] 72.8% | [18] 93.1% | [19] 93.3%

NC1=Nc2cc(OCCCN3Cc4ccccc4C3)c(OCC3CC3)cc2C12CCCC2
inactive: [1] 25.1% | [3] 60.3% | [4] 82.4% | [5] 49.5% | [6] 45.4% | [8] 45.7% | [11] 72.6% | [12] 77.6% | [13] 42.1% | [14] 78.4% | [15] 83.1% | [16] 49.9% | [17] 68.4% | [18] 37% | [19] 44.2%
active: [2] 5.45% | [7] -11% | [9] 8.85% | [10] -44%

N[C@@H]1CCCN(c2c(/C=C3\SC(=O)NC3=O)cccc2-c2ccccc2)C1
inactive: [1] 63.9% | [2] 55% | [5] 13.9% | [6] 47.5% | [7] 55% | [8] 62.2% | [9] 72.6% | [10] 73.8% | [11] 62.6% | [12] 65% | [13] 31.9% | [14] 78.6% | [15] 73.2% | [16] 73.6% | [17] 75% | [18] 55.3% | [19] 31.1%
active: [3] -14.1% | [4] 1.97%

CCN(CCO)CCCOc1ccc2c(Nc3cc(CC(=O)Nc4cccc(F)c4)[nH]n3)ncnc2c1
inactive: [1] 52.5% | [3] 76.3% | [4] 39.1% | [5] 39.8% | [6] 62.6% | [7] 63.3% | [9] 17.8% | [11] 51.8% | [12] 46.9% | [13] 50.4% | [14] 31.5% | [15] 48.9% | [16] 35.4% | [17] 47.4% | [18] 40.3% | [19] 36.3%
active: [2] -1.18% | [8] -4.86% | [10] -6.81%

O=C(O)c1ccc(Nc2ncc3c(n2)-c2ccc(Cl)cc2C(c2c(F)cccc2F)=NC3)cc1
inactive: [1] 50.5% | [2] 30.2% | [3] 48.8% | [4] 54.6% | [5] 42.5% | [6] 51.3% | [7] 60.6% | [8] 51.6% | [9] 33% | [10] 75.1% | [11] 80.1% | [12] 62.8% | [13] 41.8% | [14] 40.1% | [15] 49% | [16] 47.6% | [17] 25.3% | [18] 36.6% | [19] 44.6%

Cc1cc(-c2cc(OC(=O)c3ccccc3)ccc2Cl)cc2nnc(Nc3ccc(OCCN4CCCC4)cc3)nc12
inactive: [2] 63.9% | [3] 32.7% | [4] 91.9% | [5] 84.8% | [7] 83.1% | [8] 75.6% | [9] 48.4% | [10] 89.2% | [11] 92.3% | [12] 66.3% | [13] 73.9% | [14] 89.7% | [15] 74.2% | [16] 86.3% | [17] 94.3% | [19] 73.1%
active: [1] -66.9% | [6] -20.2% | [18] 3.09%

Cc1nc(NC(=O)N2CCC[C@H]2C(N)=O)sc1-c1ccnc(C(C)(C)C(F)(F)F)c1
active: [2] 4.8% | [17] 1.67% | [19] 8.66%
inactive: [1] 30.4% | [3] 24.8% | [4] 66.1% | [5] 33.4% | [6] 43.3% | [7] 61.8% | [8] 23.8% | [9] 18.8% | [10] 49.2% | [11] 41.1% | [12] 57.7% | [13] 25.1% | [14] 13.3% | [15] 36.9% | [16] 17.8% | [18] 35.9%

COC(=O)CNC(=O)[C@@H](OC)[C@@H]1Cc2cc3cc(OC4CC(OC5CC(O)C(O)C(C)O5)C(O)C(C)O4)c(C)c(O)c3c(O)c2C(=O)[C@H]1OC1CC(OC2CC(OC3CC(C)(O)C(O)C(C)O3)C(O)C(C)O2)C(O)C(C)O1 (some centres undefined)
active: [2] 3.78% | [3] -51.7% | [4] 9.4% | [5] 9.93% | [7] -44.6% | [8] -65.2% | [9] -15.5% | [10] -17.2% | [15] -1.39% | [17] -74.3% | [19] -2.56%
inactive: [1] 31.5% | [6] 12.9% | [11] 20.2% | [12] 13.7% | [13] 10.9% | [14] 21% | [16] 43.5% | [18] 18%

Nc1c(Cl)cccc1[N+](=O)[O-]
inactive: [1] 104% | [2] 111% | [3] 104% | [4] 103% | [5] 103% | [6] 98.4% | [7] 104% | [8] 101% | [9] 103% | [10] 106% | [11] 104% | [12] 103% | [13] 90.4% | [14] 125% | [15] 104% | [16] 104% | [17] 101% | [18] 101% | [19] 99.6%

CN1CCN(c2ccc(OC(F)(F)F)c(Nc3ncc4c(n3)-c3c(c(C(N)=O)nn3CCO)CC4)c2)CC1
inactive: [1] 10.7% | [2] 10.3% | [4] 23.4% | [5] 25.4% | [6] 36.8% | [7] 23.4% | [8] 35.9% | [9] 25.6% | [10] 88.7% | [11] 35.7% | [12] 25.9% | [13] 35.3% | [14] 53.5% | [15] 37.1% | [16] 28.4% | [18] 18.2% | [19] 18.3%
active: [3] 7.72% | [17] -5.99%

NC(=O)c1c(OCc2c(F)cc(Br)cc2F)nsc1NC(=O)NCCCCN1CCCC1
active: [1] 5.99% | [2] -38.9% | [3] -79.9% | [4] 5.06% | [5] -83.3% | [6] 3.22% | [7] -99.1% | [8] -75.6% | [9] -90.6% | [10] -74.6% | [11] 4.31% | [12] 0.752% | [13] -76.8% | [14] -1.76% | [15] -29.7% | [16] -26.2% | [17] -13.8% | [18] 2.77% | [19] -16.4%

CCCCCC(=O)OCc1ccc(Cl)c(Cl)c1
inactive: [1] 109% | [2] 109% | [3] 96.5% | [4] 105% | [5] 98.2% | [6] 96.3% | [7] 108% | [8] 106% | [9] 96% | [10] 111% | [11] 116% | [12] 111% | [13] 90.5% | [14] 104% | [15] 107% | [16] 103% | [17] 92.6% | [18] 109% | [19] 98.7%

CC#CC(=O)N1CCC[C@H]1c1nc(-c2ccc(C(=O)Nc3ccccn3)cc2)c2c(N)nccn12
inactive: [1] 87.8% | [2] 73.4% | [3] 77% | [4] 90.6% | [5] 83.6% | [6] 81.1% | [7] 86.6% | [8] 77.1% | [9] 93.7% | [10] 88.3% | [11] 92.1% | [12] 72.3% | [13] 79% | [14] 72.8% | [15] 73.6% | [16] 72.9% | [17] 111% | [18] 71.5% | [19] 89.4%
